# Among all 5,500 compounds or so, about 2,000 (36%) were called active. Another 18% or so got no clear call; they are omitted. The list shows a part of the results. Values without a mark were called inactive. Rule as the data show it: active = normalized growth mostly below about 0.91 (no sharp cut-off); inconclusive = no clear call, values can overlap the other calls; inactive = mostly above about 0.92.
# Assay: chemical genetic growth profiling, strain panel (AID 1159580);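 also: tested at 20 µM; growth read once vehicle control cultures reached saturation at 30 °C; 1 = growth at the plate median or of vehicle wells; lower values mean less growth of the strain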
# Conditions: growth OD
smiles,measurement,setting,value
O=C(OCc1ccccc1)c1ccccc1,normalized growth,"S. cerevisiae deletion strains, locus YKL009W, strain mrt4, stronger effect = lower value",0.934
same,normalized growth,"S. cerevisiae deletion strains, locus YKL068W, stronger effect = lower value",0.961
same,normalized growth,"S. cerevisiae deletion strains, locus YKL085W, strain MDH1 (second series), stronger effect = lower value",0.957
same,normalized growth,"S. cerevisiae deletion strains, locus YKL085W, strain MDH1, stronger effect = lower value",0.957
same,normalized growth,"S. cerevisiae deletion strains, locus YKL160W, strain elf1, stronger effect = lower value",0.951
same,normalized growth,"S. cerevisiae deletion strains, locus YKL190W, strain CNB1, stronger effect = lower value",1
same,normalized growth,"S. cerevisiae deletion strains, locus YKR001C, strain vps1, stronger effect = lower value",0.789 (active)
same,normalized growth,"S. cerevisiae deletion strains, locus YKR026C, strain gcn3, stronger effect = lower value",0.954
same,normalized growth,"S. cerevisiae deletion strains, locus YKR091W, strain srl3, stronger effect = lower value",0.952
same,normalized growth,"S. cerevisiae deletion strains, locus YLL001W, strain dnm1, stronger effect = lower value",0.945
same,normalized growth,"S. cerevisiae deletion strains, locus YLL026W, stronger effect = lower value",0.953
same,normalized growth,"S. cerevisiae deletion strains, locus YLL041C, strain sdh2, stronger effect = lower value",0.965
same,normalized growth,"S. cerevisiae deletion strains, locus YLR027C, strain aat2, stronger effect = lower value",0.954
same,normalized growth,"S. cerevisiae deletion strains, locus YLR039C, strain RIC1, stronger effect = lower value",0.83
same,normalized growth,"S. cerevisiae deletion strains, locus YLR058C, strain SHM2, stronger effect = lower value",0.987
same,normalized growth,"S. cerevisiae deletion strains, locus YLR102C, strain apc9, stronger effect = lower value",0.969
same,normalized growth,"S. cerevisiae deletion strains, locus YLR113W, strain HOG1, stronger effect = lower value",0.783 (active)
same,normalized growth,"S. cerevisiae deletion strains, locus YLR221C, strain rsa3, stronger effect = lower value",0.925
same,normalized growth,"S. cerevisiae deletion strains, locus YLR258W, strain gsy2, stronger effect = lower value",0.956
same,normalized growth,"S. cerevisiae deletion strains, locus YLR262C, strain YPT6 (second series), stronger effect = lower value",0.739 (active)
same,normalized growth,"S. cerevisiae deletion strains, locus YLR262C, strain YPT6, stronger effect = lower value",0.839
same,normalized growth,"S. cerevisiae deletion strains, locus YLR268W, strain sec22, stronger effect = lower value",0.941
same,normalized growth,"S. cerevisiae deletion strains, locus YLR320W, strain mms22, stronger effect = lower value",0.835 (active)
same,normalized growth,"S. cerevisiae deletion strains, locus YLR330W, strain CHS5, stronger effect = lower value",0.982
same,normalized growth,"S. cerevisiae deletion strains, locus YLR342W, strain FKS1 (second series), stronger effect = lower value",0.906
same,normalized growth,"S. cerevisiae deletion strains, locus YLR342W, strain FKS1, stronger effect = lower value",0.944
same,normalized growth,"S. cerevisiae deletion strains, locus YLR357W, strain rsc2, stronger effect = lower value",1.05
same,normalized growth,"S. cerevisiae deletion strains, locus YLR370C, strain arc18, stronger effect = lower value",0.969
same,normalized growth,"S. cerevisiae deletion strains, locus YLR371W, strain rom2, stronger effect = lower value",0.966
same,normalized growth,"S. cerevisiae deletion strains, locus YLR384C, strain iki3, stronger effect = lower value",0.974
same,normalized growth,"S. cerevisiae deletion strains, locus YLR418C, strain cdc73, stronger effect = lower value",0.885
same,normalized growth,"S. cerevisiae deletion strains, locus YML016C, strain PPZ1, stronger effect = lower value",0.991
same,normalized growth,"S. cerevisiae deletion strains, locus YML032C, strain rad52, stronger effect = lower value",0.948
same,normalized growth,"S. cerevisiae deletion strains, locus YML120C, strain ndi1, stronger effect = lower value",0.939
same,normalized growth,"S. cerevisiae deletion strains, locus YML124C, strain tub3, stronger effect = lower value",0.969
same,normalized growth,"S. cerevisiae deletion strains, locus YMR058W, strain fet3, stronger effect = lower value",0.952
same,normalized growth,"S. cerevisiae deletion strains, locus YMR078C, strain ctf18, stronger effect = lower value",0.957
same,normalized growth,"S. cerevisiae deletion strains, locus YMR125W, strain sto1, stronger effect = lower value",0.966
same,normalized growth,"S. cerevisiae deletion strains, locus YMR129W, stronger effect = lower value",0.967
same,normalized growth,"S. cerevisiae deletion strains, locus YMR205C, strain PFK2, stronger effect = lower value",0.899
same,normalized growth,"S. cerevisiae deletion strains, locus YMR223W, strain ubp8, stronger effect = lower value",0.925
same,normalized growth,"S. cerevisiae deletion strains, locus YMR231W, strain pep5, stronger effect = lower value",0.984
same,normalized growth,"S. cerevisiae deletion strains, locus YMR263W, strain SAP30, stronger effect = lower value",0.981
same,normalized growth,"S. cerevisiae deletion strains, locus YMR307W, strain GAS1, stronger effect = lower value",1.06
same,normalized growth,"S. cerevisiae deletion strains, locus YNL067W, strain RPL9B, stronger effect = lower value",0.954
same,normalized growth,"S. cerevisiae deletion strains, locus YNL071W, strain lat1, stronger effect = lower value",0.889 (active)
same,normalized growth,"S. cerevisiae deletion strains, locus YNL128W, strain TEP1, stronger effect = lower value",0.989
same,normalized growth,"S. cerevisiae deletion strains, locus YNL183C, strain NPR1, stronger effect = lower value",0.868
same,normalized growth,"S. cerevisiae deletion strains, locus YNL209W, strain ssb2, stronger effect = lower value",0.968
same,normalized growth,"S. cerevisiae deletion strains, locus YNL233W, strain BNI4, stronger effect = lower value",0.931
same,normalized growth,"S. cerevisiae deletion strains, locus YNL248C, strain rpa49, stronger effect = lower value",0.905
same,normalized growth,"S. cerevisiae deletion strains, locus YNL250W, strain rad50, stronger effect = lower value",0.987
same,normalized growth,"S. cerevisiae deletion strains, locus YNL271C, strain bni1, stronger effect = lower value",0.95
same,normalized growth,"S. cerevisiae deletion strains, locus YNL298W, strain CLA4, stronger effect = lower value",0.954
same,normalized growth,"S. cerevisiae deletion strains, locus YNL307C, strain MCK1, stronger effect = lower value",0.798 (active)
same,normalized growth,"S. cerevisiae deletion strains, locus YNL322C, strain KRE1 (second series), stronger effect = lower value",0.973
same,normalized growth,"S. cerevisiae deletion strains, locus YNL322C, strain KRE1, stronger effect = lower value",0.989
same,normalized growth,"S. cerevisiae deletion strains, locus YNR049C, strain mso1, stronger effect = lower value",0.954
same,normalized growth,"S. cerevisiae deletion strains, locus YNR052C, strain pop2, stronger effect = lower value",1
same,normalized growth,"S. cerevisiae deletion strains, locus YOL006C, strain TOP1, stronger effect = lower value",0.725
same,normalized growth,"S. cerevisiae deletion strains, locus YOL012C, strain htz1",1.34
same,normalized growth,"S. cerevisiae deletion strains, locus YOL147C, strain pex11, stronger effect = lower value",0.974
same,normalized growth,"S. cerevisiae deletion strains, locus YOR001W, strain rrp6, stronger effect = lower value",0.916
same,normalized growth,"S. cerevisiae deletion strains, locus YOR061W, strain CKA2, stronger effect = lower value",0.988
same,normalized growth,"S. cerevisiae deletion strains, locus YOR069W, strain VPS5, stronger effect = lower value",0.991
same,normalized growth,"S. cerevisiae deletion strains, locus YOR070C, strain gyp1, stronger effect = lower value",0.965
same,normalized growth,"S. cerevisiae deletion strains, locus YOR080W, strain dia2, stronger effect = lower value",0.985
same,normalized growth,"S. cerevisiae deletion strains, locus YOR083W, strain WHI5, stronger effect = lower value",0.97
same,normalized growth,"S. cerevisiae deletion strains, locus YOR106W, strain vam3, stronger effect = lower value",0.859 (active)
same,normalized growth,"S. cerevisiae deletion strains, locus YOR136W, strain idh2, stronger effect = lower value",0.987
same,normalized growth,"S. cerevisiae deletion strains, locus YOR144C, strain elg1, stronger effect = lower value",0.974
same,normalized growth,"S. cerevisiae deletion strains, locus YOR184W, strain ser1, stronger effect = lower value",0.655 (active)
same,normalized growth,"S. cerevisiae deletion strains, locus YOR231W, strain MKK1, stronger effect = lower value",0.86 (active)
same,normalized growth,"S. cerevisiae deletion strains, locus YOR265W, strain rbl2, stronger effect = lower value",0.957
same,normalized growth,"S. cerevisiae deletion strains, locus YOR270C, strain vph1, stronger effect = lower value",0.927
same,normalized growth,"S. cerevisiae deletion strains, locus YOR290C, strain snf2, stronger effect = lower value",0.941
same,normalized growth,"S. cerevisiae deletion strains, locus YOR316C, strain cot1, stronger effect = lower value",0.974
same,normalized growth,"S. cerevisiae deletion strains, locus YPL051W, strain arl3, stronger effect = lower value",0.96
same,normalized growth,"S. cerevisiae deletion strains, locus YPL078C, strain atp4, stronger effect = lower value",0.933
same,normalized growth,"S. cerevisiae deletion strains, locus YPL106C, strain sse1, stronger effect = lower value",1
same,normalized growth,"S. cerevisiae deletion strains, locus YPL240C, strain hsp82, stronger effect = lower value",0.958
same,normalized growth,"S. cerevisiae deletion strains, locus YPL241C, strain CIN2, stronger effect = lower value",0.99
same,normalized growth,"S. cerevisiae deletion strains, locus YPL256C, strain CLN2, stronger effect = lower value",0.832
same,normalized growth,"S. cerevisiae deletion strains, locus YPR119W, strain clb2, stronger effect = lower value",0.975
same,normalized growth,"S. cerevisiae deletion strains, locus YPR141C, strain kar3, stronger effect = lower value",0.949
same,normalized growth,"S. cerevisiae deletion strains, locus YPR163C, strain tif3, stronger effect = lower value",0.975
same,normalized growth,"S. cerevisiae deletion strains, locus YPR167C, strain met16, stronger effect = lower value",0.96
same,normalized growth,"S. cerevisiae deletion strains, strain wtn01, stronger effect = lower value",0.928
same,normalized growth,"S. cerevisiae strains, strain wild type, stronger effect = lower value",0.984
